In PubChem BioAssay (NCI):
The panel holds about 79,000 compounds, 15% with a hit somewhere; the sample as a whole holds those more often. Unmarked numbers belong to inactive results. Activity calls are given as the source filed them. Rule as the data show it: active = growth inhibition above about 70%; inactive = the rest.

Columns and labels:
[1] = NCI Yeast Anticancer Drug Screen. Data for the rad50 strain (AID 155);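 also: 0% = growth of vehicle-only cultures of the same strain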; details: S. cerevisiae rad50 strain growth inhibition, active compounds read high
How it was run: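 Readout: growth inhibition relative to vehicle-treated cultures. Compound exposure was carried out in a genetically defined yeast strain deficient in DNA damage repair.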

[2] = NCI Yeast Anticancer Drug Screen. Data for the mec2-1 strain (AID 157); details: S. cerevisiae mec2-1 strain, active compounds read high
How it was run: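 Readout is yeast growth inhibition, normalised to vehicle-treated controls, in the mec2-1 strain exposed to compound.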

[3] = NCI Yeast Anticancer Drug Screen. Data for the sgs1 mgt1 strain (AID 161);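 also: 0% = growth of cultures given vehicle only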; details: S. cerevisiae sgs1 mgt1 strain, active compounds read high
How it was run: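 Percent growth inhibition was derived by comparing compound-exposed mutant yeast with vehicle-exposed cultures. The strain carries alterations in DNA damage repair.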

[4] = NCI Yeast Anticancer Drug Screen. Data for the cln2 rad14 strain (AID 165);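 also: 0% = growth equal to vehicle treated cultures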; details: S. cerevisiae cln2 rad14 strain, active compounds read high
How it was run: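 Relative to vehicle controls, growth inhibition of compound-treated cln2 rad14 yeast was recorded.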

[5] = NCI Yeast Anticancer Drug Screen. Data for the bub3 strain (AID 167); details: S. cerevisiae bub3 mutant strain, active compounds read high
How it was run: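 Readout: yeast growth inhibition, expressed relative to vehicle-only wells. The test organism is a mutant strain from a panel with lesions in DNA repair or checkpoint genes.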

[6] = NCI Yeast Anticancer Drug Screen. Data for the mlh1 rad18 strain (AID 175); details: S. cerevisiae mlh1 rad18 strain growth inhibition, active compounds read high
How it was run: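 Test agents were incubated with a yeast strain of defined genotype (DNA damage repair defect). Inhibition of growth was derived by comparison with vehicle-exposed cultures.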

[7] = at 5.0 µM (retest, dose inferred, filed as 0.5)
[8] = at 50.0 µM (retest, dose inferred, filed as 5.0)

Compound | growth inhibition [1, 7] [%] | growth inhibition [1, 8] | growth inhibition ([1]; at 50.0 µM) | growth inhibition [2, 7] [%] | growth inhibition [2, 8] | growth inhibition ([2]; at 50.0 µM) | growth inhibition [3, 7] | growth inhibition [3, 8] | growth inhibition ([3]; at 50.0 µM) | growth inhibition [4, 7] [%] | growth inhibition [4, 8] | growth inhibition ([4]; at 50.0 µM) | growth inhibition [5, 7] [%] | growth inhibition [5, 8] | growth inhibition ([5]; at 50.0 µM) | growth inhibition [6, 7] [%] | growth inhibition [6, 8] | growth inhibition ([6]; at 50.0 µM)
CC(=O)OC1=C(CC(C)C)C(=O)c2ccccc2C1=O | 7 | 67% | 69.2% | 8 | 70% (active) | 59.2% | 7% | 88% (active) | 78.6% (active) | 1 | 55% | 51% | 6 | 78% (active) | 56.6% | 20 | 85% (active) | 73.5% (active)
O=C1OC2=C(CCc3nc(-c4ccccc4)sc32)C(N(c2ccccc2)c2ccccc2)C1(Cl)Cl (configuration not stated) | -4 | 11% | 63.6% | -5 | 12% | 41.8% | 1% | 19% | 73% (active) | -13 | -15% | 60.1% | 0 | -3% | 49% | 2 | 9% | 68.7%
COc1ccc2ccc(OC)c(C=O)c2c1 | -158 | -119% | 97.5% (active) | -50 | -111% | 10.2% | -65% | -60% | -1% | -63 | -58% | -28.2% | -67 | -74% | -25.6% | -144 | -107% | 63.5%
Oc1c(N(Cc2ccccc2)Cc2ccccc2)ccc2cccnc12 | -2 | 96% (active) | 98.4% (active) | -15 | 96% (active) | 98.5% (active) | -1% | 97% (active) | 98.6% (active) | -15 | 95% (active) | 96.2% (active) | -8 | 97% (active) | 98.8% (active) | 1 | 96% (active) | 98% (active)
Cc1ccc(SSCCCCS(=O)O)cc1 | -2 | 33% | 65.7% | 4 | 85% (active) | 62.2% | 5% | 91% (active) | 82.8% (active) | -5 | 64% | 84.9% (active) | 13 | 88% (active) | 80.3% (active) | 1 | 80% (active) | 91.8% (active)
Cc1nn(C(=O)c2ccncc2)c(C)c1N=Nc1ccccc1[N+](=O)[O-] | 49 | 96% (active) | 61.3% | 11 | 93% (active) | 20.6% | 11% | 90% (active) | 84.8% (active) | 21 | 6% | -3.25% | -1 | 14% | 2.4% | 4 | 94% (active) | 26.1%
Clc1ccccc1NN(Cc1ccccn1)c1ccccc1Cl | 16 | 54% | 76.5% (active) | -6 | 32% | 58.7% | 8% | 69% | 58.9% | -14 | 50% | 57% | 28 | 77% (active) | 88.4% (active) | 3 | 59% | 71.2% (active)
[N-]=[N+]=Nc1c(C=O)c(=O)n(-c2ccccc2)c2ccccc12 | 8 | 57% | 67.2% | -1 | 60% | 80.4% (active) | -5% | 47% | 79% (active) | 0 | 29% | 63.5% | -23 | 26% | 63.6% | 6 | 67% | 68.7%
NC1=NC2=C(CCCC2)C(c2cccs2)S1 (configuration not stated) | 57 | 82% (active) | 65.8% | 39 | 78% (active) | 32.4% | 76% (active) | 87% (active) | 75.7% (active) | 45 | 49% | 37% | 38 | 74% (active) | 61.7% | 61 | 92% (active) | 60.6%
